# Results from the supplement of paper PMC5499739.
# Over roughly 16,000 sequences, “Z-score” has its median near -0.37; the highest 2% begin near 3.2. This is one part of a sample in which the highest values are shown more often than they occur.
# System: RBM10 RRM1-ZnF (GST-tagged construct)
# Experiment: RNAcompete 7-mer binding Z-score; higher = stronger binding preference
# How it was run: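 Each heptamer motif was given a one-sided Z-score for enrichment across the probes that contained it. GST-tagged RBM10 constructs (20 pmol) were combined with 1.5 nmol of a designed pool of 241 399 RNAs of up to 41 nt, transcribed from microarray-derived DNA templates. Binding took place in 1 ml Hepes pH 7.8 buffer containing KCl, NaCl, glycerol, DTT, BSA and glutathione Sepharose beads for 30 min at 4°C. After four 2-min washes at 4°C, bound RNA was identified by microarray hybridisation.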
row,Sequence,RNAcompete 7-mer binding Z-score
1,GGAAUGU,1.94
2,AGAGAGG,1.27
3,UGUCUCG,-0.649
4,UAGGGUC,1.55
5,CUGGGUU,1.53
6,ACGGGGA,3.04
7,GGGGCGA,2.46
8,AAGGUGG,4.39
9,GGGAAAG,4.79
10,ACGGUUG,1.78
11,UAGUGGA,1.54
12,ACAUCGA,-0.48
13,GAACGGU,1.64
14,GCCGCGA,-0.422
15,AGGGUGA,4.19
16,GGAGCGG,4.52
17,AGGGUAA,4.13
18,AAGCUGG,0.904
19,AGCUGUU,-0.737
20,UGGUGAA,1.71
21,CCACUAC,-0.623
22,GGGCGGA,2.86
23,AUUUAAG,-0.298

row,Sequence,RNAcompete 7-mer binding Z-score
1,GUAAGGG,3.85
2,CCCGCUC,-0.552
3,UGAGAGG,1.94
4,AAGGUAG,3.69
5,UCCAACU,-0.85
6,UAUCGAU,-0.513
7,GCUCAAG,-0.386
8,GGAGUUG,2.64
9,GGACAGU,0.842
10,GAAGGAG,4.72
11,CGGGUGA,2.66
12,CAGGGGU,3.01
13,CGGAGCG,1.23
14,AAUGGUA,2.63
15,CCACUCU,-0.711
16,CUGGGGC,0.901
17,CGCUAUC,-0.668
18,AGGGUAC,2.1
19,GGUGGUC,2.06
20,AUUGGUG,2.27
21,AGGUUGG,3.06
22,CGGAGGU,2.41
23,GGGUGAU,3.22

row,Sequence,RNAcompete 7-mer binding Z-score
1,CACAACA,-0.363
2,AUGCAAG,0.472
3,UUAUAAC,-0.704
4,AUGGUGA,2.6
5,UGGGUGA,3.38
6,AUGGACA,1.95
7,GAUCCUC,-0.883
8,GGUUGUG,2.29
9,CCGGGGU,2.08
10,AAGGGGA,4.47
11,UGUGUCG,0.043
12,UCAGAUC,-0.604
13,UCGGUGA,0.452
14,CUGGGCC,-0.0285
15,UUGCCGC,-0.662
16,AAGGAUA,2.99
17,UGGGUGG,4.14
18,AGAGCUG,0.163
19,ACUGCUG,-0.675
20,GGAUGAA,2.16
21,GGGAGGU,3.68
22,AAAGGUG,3.71
23,GAACGGC,0.693

row,Sequence,RNAcompete 7-mer binding Z-score
1,UGGGAGA,2.78
2,GAUAAGG,3.91
3,UAUACUC,-0.769
4,GGUAUGU,1.56
5,GGGUGGC,2.89
6,UUAUCAG,-0.399
7,GCGGGAG,2.86
8,UCCUUGC,-0.733
9,CGGGGAG,2.57
10,CUGGUGG,1.64
11,UCGGGUU,1.12
12,AAUAGGC,0.192
13,AGGAGAU,1.41
14,UUCGUUG,-0.162
15,GGUUUGG,3.62
16,UGAUGGU,1.87
17,UGGUGGG,4.74
18,AGCAUGA,-0.119
19,GGGACGG,3.45
20,CGGGAAG,2.18
21,ACGGGUG,3.39
22,CACCGCG,0.069
23,CGGCGGA,0.862
